The campaign covered roughly 4,100 compounds. About 1,600 (39%) were called active. About 25% were inconclusive and are not listed. The list shows a part of the results. Unmarked numbers belong to inactive results. The call rests on the fitted dose curve; in most records, active means well fitted inhibition curve with a large enough effect; inconclusive means small, poorly fitted or top-dose-only effect; inactive means no such curve, though single readings can be large or run the other way.
On the % scale 0 is the no-effect control and ±100 the full control effect; potency means the concentration at half of the fitted maximal effect.

The test is described as follows: qHTS Validation assay for Inhibitors of Plasmodium falciparum Dd2 growth in vitro. Further: nearly all actives have a fitted effect of over 70% in size. The conditions noted are these: P. falciparum Dd2 in RBCs, SYBR Green growth, 72 h; series mostly up to 28.7 µM; activity change, negative = inhibition: at the top concentration. An outline of the steps: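 P. falciparum Dd2-infected red blood cells (2.5% hematocrit, 0.3% parasitemia) grown 72 h at 37 °C under 5% O2 with compounds in a titration, 29 uM to 0.5 nM final. Growth read as SYBR Green-1 fluorescence after ~16 h lysis; artesunate 300 nM as positive control.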
On the technique in general: qHTS replaces the single test concentration by a dilution series.
As for `COc1ccc(CN2CCCn3nc(C)c(-c4ccccc4Oc4ccccc4)c32)cc1O`, the Potency was 9.44 µM (active).
Consider `Cc1ccc2sc(N3CCN(C(=O)c4ccc([N+](=O)[O-])o4)CC3)nc2c1C`, for which the Potency was 5.31 µM (active).
For the compound `CCCc1noc(-c2cccn3c(CNC(=O)c4ccc(OC)cc4C)nnc23)n1`, the “activity change, negative = inhibition” value was 5.42%.
In the case of `CC(C)(C)OC(=O)N1CCC(CC2CC(c3ccccc3)=NO2)(C(=O)NCc2ccccc2)CC1` (centres undefined), the Potency is 2.66 µM (active).
For `Cc1ncc(CO)c(/C=N/NC(=O)c2ccc(O)cc2)c1O`, the “activity change, negative = inhibition” value was 39.7%.
On the same count and under the same terms, next, `COc1cccc(OCCn2cc(C(=O)c3ccco3)c3ccccc32)c1`: 54.6%.
Still for that read-out and setting: next, `O=C(CCC1CCCN(C(CO)CO)C1)N1CCN(Cc2ccccc2)CC1` (centres undefined): 32%.
For the compound `Cc1c(O)c(CN(C)C)cc2c1oc(=O)c1ccccc12`, the Potency is 4.22 µM (active).
On to `O=C1NC2(CCN(Cc3ccc(OC(F)(F)F)cc3)C2)OCc2ccccc21` (centres undefined), for which the “activity change, negative = inhibition” value is -3.93%.
Take `COc1ccc(C(C)NC(=S)NC2CCCC2)cc1OC` (centres undefined): the Potency is 6.68 µM (active).
Regarding `CCC(=O)N1c2ccccc2CC1C(=O)NCc1ccccc1C` (centres undefined), the “activity change, negative = inhibition” value is -8.52%.
Still for that read-out and setting: next, `CCNC(=O)NC(=O)C(C)Sc1nc2ccccc2c(=O)n1-c1cccnc1` (centres undefined): 14.2%.
Still for that read-out and setting: next, `Cc1ccc(NC(=O)CCS(=O)(=O)c2ccc(Br)cc2)c(C)c1`: 40%.
Take `COc1ccc(C(=O)N[C@@H]2CCC[C@@H]2C(=O)NC(C)C)cc1`: the “activity change, negative = inhibition” value is -18.7%.
`Cc1ccc(C)c2sc(N3CCN(C(=O)c4ccc([N+](=O)[O-])o4)CC3)nc12`: the Potency was 4.73 µM (active).
For the compound `Cc1nn(-c2ccccc2)c2c1C(O)n1c(nc3ccccc31)S2` (centres undefined), the Potency was 5.31 µM (active).
On the same count and under the same terms, next, `Cc1ccc(C)c(NC(=O)CN(C)C(=O)c2ccc(-c3ccc(Cl)cc3)o2)c1`: 4.73 µM (active).
With `CCOc1cccc(C2c3[nH]c4ccccc4c3CCN2C(=O)CSCc2ccc(F)cc2)c1` (centres undefined), the Potency is 15 µM (active).
Turning to `Cc1cc(N(C)Cc2ccccc2)nc2cc(O)ccc12`, the Potency was 2.37 µM (active).
As for `Cc1cc(Nc2ccc(C(C)C)cc2)n2ncnc2n1`, the Potency is 4.22 µM (active).
`O=C(Cc1c[nH]c2ncc(-c3ccc(Cl)cc3)cc12)NCc1cccnc1`: the Potency is 1.72 µM (active).
Still for that read-out and setting: next, `c1ccc2c(c1)CNC1(CCN(Cc3cccc4ccccc34)CC1)CO2`: 7.5 µM (active).
On to `C=C(C)COc1ccc(-c2ncnc(C(F)(F)F)c2-c2ccccc2)c(O)c1`, for which the Potency is 2.37 µM (active).
On to `Cc1c(C#N)c(N)nc(Cl)c1C#N`, for which the “activity change, negative = inhibition” value was -5.23%.
`CCOc1ccc(C2C(C(=O)Nc3ccccc3)=C(C)N=c3s/c(=C/c4cccc(OCC(=O)O)c4)c(=O)n32)cc1` (centres undefined): the Potency was 5.31 µM (active).
In the case of `COc1ccccc1NC(=O)Cn1cccc1-c1nc(-c2ccc(F)cc2)no1`, the “activity change, negative = inhibition” value was -5.56%.
As for `CCN(CC)S(=O)(=O)c1ccc(N2CCCCC2)c(NC(=O)C2=COCCO2)c1`, the Potency is 6.68 µM (active).
On to `Cn1nc(-c2nncn2CC2CC2)c2c1CCN(C(=O)c1nn(C)c3ccccc13)C2`, for which the “activity change, negative = inhibition” value was -12%.
The same measure, in the same setting: next, `Cc1ccc(-c2cc3c(=O)n(CCNC(=O)c4cc(F)ccc4F)ccn3n2)c(C)c1`: -1.76%.
For the compound `N#CC(=C1CCCC1)c1nc(-c2ccccc2O)cs1`, the Potency was 9.44 µM (active).
The same measure, in the same setting: next, `CCOc1ccc(-c2cc3nc(C4CCN(C(=O)OC(C)(C)C)CC4)c(C(=O)Nc4ccc(C(=O)OC)cc4)cn3n2)cc1`: 4.73 µM (active).
In the case of `COc1ccc(C2c3ccc4ccccc4c3Oc3ncn(CCCN(C)C)c(=N)c32)cc1` (centres undefined), the Potency was 2.99 µM (active).
On to `COC[C@@H]1CN(Cc2ccc(OC)c(C)c2)C[C@H]1C(=O)N(C)C`, for which the “activity change, negative = inhibition” value is 5.52%.
The same measure, in the same setting: next, `CCCN1CCN(C(=O)c2cc3c(s2)CCN(C(=O)c2ccc(F)cc2)C3)CC1`: -26.7%.
Consider `O=C(NCC1CC1)c1cccc(OC2CN(Cc3cc(F)c(F)c(F)c3)C2)c1`, for which the “activity change, negative = inhibition” value is -6.52%.
On to `CC(C)C(=O)Nc1oc(-c2ccccc2)cc1C#N`, for which the Potency is 6.68 µM (active).
`CC(=O)Nc1ccc(/C(C)=N\NC(=O)c2ccc(-c3ccccc3)cc2)cc1`: the “activity change, negative = inhibition” value is 18.3%.
`Cc1ccc(C2=CC(c3ccc(Cl)cc3)n3nc(-c4ccc(C)cc4)nc3N2)cc1` (centres undefined): the Potency was 1.68 µM (active).
The same measure, in the same setting: next, `CCOC(=O)c1c(C)[nH]c2c1-c1ccccc1C(=O)C2=O`: 2.37 µM (active).
Take `Cc1ccsc1CN1CCC(C(=O)N2CCCCCCNC(=O)CC2)CC1`: the “activity change, negative = inhibition” value was -1.02%.
On to `COc1cc2c(cc1OC)C(c1ccccc1N)=NCC2`, for which the “activity change, negative = inhibition” value was -18.1%.
Still for that read-out and setting: next, `COc1ccc(C(=O)NCc2nnc3c(-c4nc(C5CC5)no4)cccn23)c(C)c1`: -12.6%; `CCOc1ccc(-c2cc3c(=O)n(CCNC(=O)c4ccc(C#N)cc4)ccn3n2)cc1`: -7.04%.
Regarding `CC1CCCN(Cc2c(O)ccc3c4c(c(=O)oc23)CCCC4)C1` (centres undefined), the Potency is 6.68 µM (active).

The record behind these values is PubChem BioAssay AID1347416 (National Center for Advancing Translational Sciences (NCATS), 2020).
